According to PubChem BioAssay (NCATS):
Records with an inconclusive call do not appear. Where a call stands in place of a potency, no number is given. A number with no mark means an inactive call. Calls of active or inactive are those of the source. Calls follow the shape of the dose curve; as a rule, active = well fitted curve in the direction sought with a large enough effect; inconclusive = small, poorly fitted or top-dose-only effect, or another doubt; inactive = no such curve, though single readings can be large; an effect the other way counts as inactive or inconclusive.

Tests used:
[1] = biological target: Cellular tumor antigen p53 (Homo sapiens) (UniProt P04637); assay: Primary qHTS for small molecule compounds that upregulate eGFP-tagged delta133p53alpha (in N-terminal) cells. (AID 2060322); conditions: NCI-H358 eGFP-delta133p53alpha fluorescence, 24 h; activation: hits give high values; also: nearly all actives have a fitted effect of over 75% in size; also: potency is read from the fitted curve at half-maximal effect;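 as to activation: cells pre-induced with doxycycline then dosed without doxycycline; series mostly up to about 56 µM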
Outline: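 NCI-H358 cells pre-induced 24 h with 10 ng/ml doxycycline for eGFP-delta133p53alpha, plated dox-free and exposed 24 h at 37C to titrated compounds. Fixed, Hoechst-stained; gated GFP peak intensity by laser scanning cytometry, normalized to DMSO (0%) and 57.5 uM 5-azacytidine (100%).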

[2] = biological target: Aldehyde dehydrogenase, mitochondrial (Homo sapiens) (UniProt P05091); assay: qHTS for Inhibitors of the Aldehyde Dehydrogenase Family (ALDH2) Primary screen (AID 2061308); also: nearly all actives have a fitted effect of over 55% in size
[3] = biological target: Retinaldehyde dehydrogenase 3 (Homo sapiens) (UniProt P47895); assay: qHTS for Inhibitors of the Aldehyde Dehydrogenase Family (ALDH1A3) Primary screen (AID 2061315)
[4] = biological target: Aldehyde dehydrogenase 1A1 (Homo sapiens) (UniProt P00352); assay: qHTS for Inhibitors of the Aldehyde Dehydrogenase Family (ALDH1A1) Confirmatory screens (AID 2061316); also: nearly all actives have a fitted effect of over 65% in size
[5] = BET inhibitor-based combinations targeting novel dependencies in MECOM-rearranged (r) AML: SET-2 cell line (AID 2202231); conditions: SET-2 AML cells viability, CellTiter-Glo luminescence, 48 h; viability: hits give low values, concentration not given here; also: potency is read from the fitted curve at half-maximal effect; nearly all actives have a fitted effect of over 35% in size
Outline: (§1)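 500 cells/well; 11-pt dose curve; 48 h, standard incubator; CellTiter-Glo luminescence after 15 min RT; DMSO/empty-well normalization; AUC plus Z-AUC (mean-centered within each line).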

[6] = BET inhibitor-based combinations targeting novel dependencies in MECOM-rearranged (r) AML: OCI-AML3 cell line (AID 2202232); conditions: Potency: OCI-AML3 viability; also: potency is read from the fitted curve at half-maximal effect; nearly all actives have a fitted effect of over 35% in size
Outline: as §1

[7] = BET inhibitor-based combinations targeting novel dependencies in MECOM-rearranged (r) AML: MV-4-11 cell line (AID 2202233); also: potency is read from the fitted curve at half-maximal effect; nearly all actives have a fitted effect of over 45% in size
Outline: (§2)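 Cells were plated at 500 per well and exposed to each drug across an 11-point dose range for 48 hr at standard incubator conditions. Viability was read by CellTiter-Glo luminescence, and activity was expressed as AUC and per-cell-line Z-transformed AUC.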

[8] = BET inhibitor-based combinations targeting novel dependencies in MECOM-rearranged (r) AML: HNT-34 cell line (AID 2202234); also: potency is read from the fitted curve at half-maximal effect; nearly all actives have a fitted effect of over 35% in size
Outline: as §2

[9] = BET inhibitor-based combinations targeting novel dependencies in MECOM-rearranged (r) AML: UCSD-AML1 cell line (AID 2202235); also: potency is read from the fitted curve at half-maximal effect; nearly all actives have a fitted effect of over 40% in size
Outline: as §2

Chain of Cellular tumor antigen p53 (Homo sapiens) (P04637 whole entry, looked up): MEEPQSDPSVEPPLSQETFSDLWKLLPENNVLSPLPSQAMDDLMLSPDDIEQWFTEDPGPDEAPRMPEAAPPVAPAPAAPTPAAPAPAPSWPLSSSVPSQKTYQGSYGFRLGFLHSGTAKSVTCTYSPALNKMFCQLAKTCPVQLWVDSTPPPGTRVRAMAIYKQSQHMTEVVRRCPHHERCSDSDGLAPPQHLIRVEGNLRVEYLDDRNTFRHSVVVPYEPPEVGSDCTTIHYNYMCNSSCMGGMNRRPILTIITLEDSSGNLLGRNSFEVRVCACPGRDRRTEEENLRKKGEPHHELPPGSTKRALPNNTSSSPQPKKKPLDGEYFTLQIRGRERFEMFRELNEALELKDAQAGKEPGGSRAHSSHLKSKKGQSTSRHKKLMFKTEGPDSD

SMILES: CC1COC(Nc2ccc3ncnc(Nc4ccc(OCc5nccs5)c(Cl)c4)c3c2)=N1 (stereo not given)
- activation [1]: 13.4%
- Potency [2]: inactive
- Potency [3]: inactive

SMILES: C=CCc1ccc(O[C@@H]2O[C@H](CO)[C@@H](O)[C@H](O)[C@H]2O)c(OC)c1
- activation [1]: -19.6%
- Potency [2]: inactive
- Potency [3]: inactive

SMILES: C=CC(C)(C)c1[nH]c2cc3c(cc2c1CC1NC(=O)C2=CCCN2C1=O)C=CC(C)(C)O3 (stereo not given)
- activation [1]: -10.7%
- Potency [2]: inactive
- Potency [3]: inactive

SMILES: CC1(C)CC[C@]2(C(=O)O[C@@H]3O[C@H](CO)[C@@H](O)[C@H](O)[C@H]3O)CC[C@]3(C)C(=CCC4[C@@]5(C)C[C@H](O)[C@H](O[C@@H]6O[C@H](C(=O)O)[C@@H](O)[C@H](O)[C@H]6O)[C@@](C)(CO)C5CC[C@]43C)C2C1 (stereo not given in full)
- activation [1]: -11.6%
- activity change, negative = inhibition [2]: 12.5% [at 11.2 µM]
- activity change, negative = inhibition [3]: 11% [at 11.2 µM]

SMILES: C=C1CC[C@@H]2[C@](C)(CO)[C@H](O)CC[C@@]2(C)[C@@H]1C/C=C1/C(=O)OCC1O (stereo not given in full)
- Potency [1]: 23.9 µM (active)
- Potency [2]: inactive
- Potency [3]: inactive

SMILES: COc1ccc2nc(S(=O)(=O)Cc3ncc(C)c(OC)c3C)[nH]c2c1
- activation [1]: 6.33%
- Potency [2]: inactive
- Potency [3]: inactive

SMILES: COc1c2c(cc3c1-c1c(cc4c(c1OC)OCO4)CC(C)C(C)C3)OCO2 (stereo not given)
- activation [1]: -6.87%
- Potency [2]: inactive
- Potency [3]: inactive

SMILES: CC(C)C(NC(=O)c1ccc2ccccc2n1)C(=O)NC(CC(=O)O)C(=O)COc1c(F)cccc1F (stereo not given)
- activation [1]: 2.33%
- Potency [2]: inactive
- Potency [3]: inactive

SMILES: C=CC1C(O[C@@H]2O[C@H](CO)[C@@H](O)[C@H](O)[C@H]2O)OC=C(C(=O)OC)C1Cc1nccc2c1[nH]c1ccccc12 (stereo not given in full)
- activation [1]: 19.6%
- Potency [2]: inactive
- Potency [3]: inactive

SMILES: C=C(CCO[C@@H]1O[C@H](CO)[C@@H](O)[C@H](O)[C@H]1O)C(=O)O
- activation [1]: -22.3%
- Potency [2]: inactive
- Potency [3]: inactive

SMILES: COC(=O)N1CCC(n2ncc3c(N4CCOCC4)nc(-c4ccc(NC(=O)Nc5ccc(CO)cc5)cc4)nc32)CC1
- Potency [1]: 21.3 µM (active)
- Potency [2]: inactive
- Potency [3]: inactive

SMILES: CC12CCC3c4ccc(O)cc4CCC3C1CC(OC1OC(C(=O)O)C(O)C(O)C1O)C2O (stereo not given)
- activation [1]: -10.3%
- Potency [2]: inactive
- Potency [3]: inactive

SMILES: C/C=C/C=C/C=C/C(=O)O[C@@H]1C=C(CO)C(O)(C(=O)OC)[C@@]2(C)CCCC(C)(C)C12 (stereo not given in full)
- activation [1]: -10.7%
- Potency [2]: inactive
- Potency [3]: inactive

SMILES: CC(C)(O)C1CCC2(C)C3C(O)C4C(C13)C42CO (stereo not given)
- activation [1]: 3.57%
- Potency [2]: inactive
- Potency [3]: inactive

SMILES: C=C(C(=O)O)C1CC(O)C2(C)CCCC(=C)C2C1 (stereo not given)
- activation [1]: 3.82%
- Potency [2]: inactive
- Potency [3]: inactive

SMILES: CCC(O)C(C)C1CCC(C(C)C(=O)O)O1 (stereo not given)
- activation [1]: 13.4%
- Potency [2]: inactive
- Potency [3]: inactive
- Potency [4]: inactive

SMILES: CC1(C)CC2=C3C=CC4C5(C)CCC(O)C(C)(C)C5CCC4(C)C3(C)CCC2(C)C(O)C1 (stereo not given)
- activation [1]: -8.04%
- Potency [2]: inactive
- Potency [3]: inactive

SMILES: CO[C@H]1C[C@@H]2CC[C@@H](C)[C@@](O)(O2)C(=O)C(=O)N2CCCC[C@H]2C(=O)O[C@H]([C@H](C)C[C@@H]2CC[C@@H](OP(C)(C)=O)[C@H](OC)C2)CC(=O)[C@H](C)/C=C(\C)[C@@H](O)[C@@H](OC)C(=O)[C@H](C)C[C@H](C)/C=C/C=C/C=C/1C
- activation [1]: 3%
- Potency [2]: inactive
- Potency [3]: inactive
- Potency [5]: 23.5 µM (active)
- Potency [6]: 23.5 µM (active)
- Potency [7]: 14.8 µM (active)
- Potency [8]: 1.48 µM (active)
- Potency [9]: 0.0033 µM (active)

SMILES: C[C@@H]1O[C@@H](O[C@H]2[C@@H]3C=CO[C@@H](O[C@@H]4O[C@H](CO)[C@@H](O)[C@H](O)[C@H]4O)[C@@H]3[C@@]3(CO)O[C@@H]23)[C@H](OC(=O)/C=C/c2ccccc2)[C@H](O)[C@H]1O
- activation [1]: 4.46%
- Potency [2]: inactive
- Potency [3]: inactive

SMILES: COC(O)(CC(C)C)C1Oc2cc(C)[nH]c(=O)c2O1 (stereo not given)
- activation [1]: -26.7%
- Potency [2]: inactive
- Potency [3]: inactive

SMILES: CC(=O)c1[nH]cc(CCC(=O)O)c1CC(=O)O
- activation [1]: -15.3%
- Potency [2]: inactive
- Potency [3]: inactive

SMILES: CC(C)(O[C@@H]1O[C@H](CO)[C@@H](O)[C@H](O)[C@H]1O)C(OC(=O)/C=C\c1ccc(O)cc1)C(=O)OCc1ccc(O[C@@H]2O[C@H](CO)[C@@H](O)[C@H](O)[C@H]2O)cc1 (stereo not given in full)
- activation [1]: -8.4%
- Potency [2]: inactive
- Potency [3]: inactive

SMILES: C[C@@H]1O[C@@H](O[C@H]2[C@@H]3C=CO[C@@H](O[C@@H]4O[C@H](CO)[C@@H](O)[C@H](O)[C@H]4O)[C@@H]3[C@@]3(CO)O[C@@H]23)[C@H](O)[C@H](OC(=O)/C=C/c2ccccc2)[C@H]1O
- activation [1]: 0.763%
- Potency [2]: inactive
- Potency [3]: inactive
